This passage reports Potency and outcome results from PubChem BioAssay (Tox21).

Records with an inconclusive call do not appear. The source made the active and inactive calls. Unless noted, the call rests on the fitted dose curve; in most records, active means well fitted curve in the direction sought with a large enough effect in the repeat runs; inconclusive means weak or mixed curves; inactive means no such curve, though single readings can be large; an effect the other way counts as inactive or inconclusive.

Test [1] has as its target Aryl hydrocarbon receptor (Homo sapiens) (UniProt P35869). Description: qHTS assay to identify small molecule that activate the aryl hydrocarbon receptor (AhR) signaling pathway (AID 743085). Further: nearly all actives have a fitted effect of over 15% in size. Further: potency means the concentration at half of the fitted maximal effect.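 On activation: HG2L7.5c1 human HepG2 liver cells with stably integrated DRE-driven firefly reporter; series mostly up to about 70 µM.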 Summed up: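 Steps: seed HepG2-AhR-luc cells; allow 5 h at 37C; pin-transfer test compound or vehicle; incubate 24 h at 37C; add viability dye (30 min, 37C) and read fluorescence; add luciferase substrate (30 min, RT) and read luminescence.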
A general note: qHTS replaces the single test concentration by a dilution series.

Test [2] can be described thus: qHTS assay to identify small molecule that activate the aryl hydrocarbon receptor (AhR) signaling pathway - cell viability counter screen (AID 743086).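 Further: HepG2 liver cells carrying the AhR DRE luciferase reporter; series mostly up to about 70 µM; nearly all actives have a fitted effect of over 45% in size.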 The essentials:
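HepG2-AhR-luc (HG2L7.5c1) cells, 4000/well, treated 24 h at 37 C with compound; viability measured as CellTiter-Fluor fluorescence after 30 min in the same wells as the luciferase read.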

Test [3] addresses Peroxisome proliferator-activated receptor gamma (Homo sapiens) (UniProt P37231). The experiment in a line: qHTS assay to identify small molecule agonists of the peroxisome proliferator-activated receptor gamma (PPARg) signaling pathway (AID 743094; active means well fitted activation curve with a large enough effect in the signal ratio in the repeat runs, not every such curve was filed as active; the % refers to the signal ratio). The essentials:
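Following 5 h plating at 37C, PPARg-bla HEK293H cells receive compound or DMSO for 17 h; fluorescence intensity is recorded after LiveBLAzer B/G loading for 1 h at room temperature.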

The target is the same in test [4]. Description: qHTS assay to identify small molecule antagonists of the peroxisome proliferator-activated receptor gamma (PPARg) signaling pathway (AID 743191; calls by dose curve; further: series mostly up to about 63 µM; nearly all actives have a fitted effect of over 30% in size). The essentials:
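GeneBLAzer PPARg UAS-bla HEK293H cells, 5 h post-plating, exposed to compounds 17 h at 37C. LiveBLAzer B/G FRET substrate added for 1 h at room temperature; beta-lactamase reporter read by fluorescence intensity.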

A short description of test [5]: qHTS assay to identify small molecule antagonists of the peroxisome proliferator-activated receptor gamma (PPARg) signaling pathway - cell viability counter screen (AID 743194). Further: nearly all actives have a fitted effect of over 55% in size. The conditions noted are these: Potency: co-treated with 50 nM rosiglitazone. Summed up: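 Cytotoxicity counter screen in PPARg-bla HEK293H cells, same wells as reporter assay. Compounds plus 50 nM rosiglitazone (final) for 17 h at 37 C, then viability read by CellTiter-Glo luminescence.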

The nature of test [6]: qHTS assay for small molecule agonists of the antioxidant response element (ARE) signaling pathway (AID 743202; active means well fitted activation curve with a large enough effect in the signal ratio in the repeat runs, not every such curve was filed as active; the % refers to the signal ratio). The essentials: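 Agonist mode reporter screen: HepG2 cells with ARE-controlled beta-lactamase are incubated with test compounds for 16 h at 37 C, and beta-lactamase activity is measured as fluorescence of cleaved B/G FRET substrate.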
Test [7] is described as follows: qHTS assay for small molecule agonists of the antioxidant response element (ARE) signaling pathway - cell viability counter screen (AID 743203; calls by dose curve; further: nearly all actives have a fitted effect of over 55% in size). Summed up: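 Compounds in DMSO were pinned onto ARE-bla HepG2 cells plated 5 hrs earlier at 2,000 cells/well. Sixteen hours later at 37C/5% CO2, CellTiter-Glo was added and luminescence measured after 30 min at room temperature.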

Test [8] can be described thus: qHTS assay for small molecule activators of the heat shock response signaling pathway - cell viability counter screen (AID 743209). Further: nearly all actives have a fitted effect of over 50% in size. Summed up: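 Counter screen for cytotoxicity in HeLa HSE-bla reporter cells. Treatment was 5 h at 37 C; viability was detected by luminescent ATP assay (CellTiter-Glo) in the same wells as the beta-lactamase read.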
A short description of test [9]: qHTS assay to identify small molecule agonists of the peroxisome proliferator-activated receptor delta (PPARd) signaling pathway - cell viability counter screen (AID 743211). Further: nearly all actives have a fitted effect of over 55% in size. Summed up:
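Viability of GeneBLAzer PPARd UAS-bla HEK293H cells was assessed after 17 h compound incubation at 37C, using CellTiter-Glo reagent added after the reporter read and luminescence recorded 30 min later.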

For test [10], the target named is Peroxisome proliferator-activated receptor delta (Homo sapiens) (UniProt Q03181). Description: qHTS assay to identify small molecule agonists of the peroxisome proliferator-activated receptor delta (PPARd) signaling pathway (AID 743212; calls by dose curve). Summed up:
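Quantitative high-throughput agonist screen in a HEK293H beta-lactamase reporter line under UAS control. Compounds in DMSO, at 37 C. Fluorescence read after 2 h with FRET substrate at room temperature.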

Test [11] is described as follows: qHTS assay to identify small molecule antagonists of the peroxisome proliferator-activated receptor delta (PPARd) signaling pathway - cell viability counter screen (AID 743213). Further: nearly all actives have a fitted effect of over 50% in size. Summed up:
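In this counter screen, HEK293H cells carrying a UAS-beta-lactamase reporter are co-treated with test compounds and 300 nM L165041 (final) for 17 h at 37 C; cell viability is quantified by CellTiter-Glo luminescence.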

Test [12] deals with Bile acid receptor (Homo sapiens) (UniProt Q96RI1). Description: qHTS assay to identify small molecule antagonists of the farnesoid-X-receptor (FXR) signaling pathway (AID 743217; active means well fitted inhibition curve with a large enough effect in the signal ratio in the repeat runs, not every such curve was filed as active; the % refers to the signal ratio). The essentials:
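In this cell-based antagonist screen, inhibition of CDCA-driven (50 uM final) UAS-beta-lactamase expression in HEK 293T cells was measured by FRET fluorescence following 16 h compound exposure at 37 °C.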

Test [13] can be described thus: qHTS assay to identify small molecule agonists of the farnesoid-X-receptor (FXR) signaling pathway - cell viability counter screen (AID 743218). Further: nearly all actives have a fitted effect of over 45% in size. The essentials: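 After 16 h at 37 C with test compounds, FXR-bla HEK 293T cells were given LiveBLAzer B/G substrate for 2 h at RT and then CellTiter-Glo; luminescence was taken after 30 min.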
For test [14], the target named is Bile acid receptor (Homo sapiens) (UniProt Q96RI1). Description: qHTS assay to identify small molecule agonists of the farnesoid-X-receptor (FXR) signaling pathway (AID 743220; active means well fitted activation curve with a large enough effect in the signal ratio in the repeat runs, not every such curve was filed as active; the % refers to the signal ratio). Summed up: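 Beta-lactamase reporter under UAS control in GeneBLAzer FXR HEK 293T cells (5000/well) measured with LiveBLAzer FRET substrate after 2 h at room temperature. Compound exposure lasted 16 h at 37C.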

A short description of test [15]: qHTS assay to identify small molecule antagonists of the farnesoid-X-receptor (FXR) signaling pathway - cell viability counter screen (AID 743221; active means well fitted cell-killing curve with a large enough effect in the repeat runs, not every such curve was filed as active; further: nearly all actives have a fitted effect of over 50% in size). Summed up:
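Quantitative HTS of the Tox21 10K library run in parallel with the beta-lactamase reporter read. HEK 293T cells carrying a UAS-driven bla reporter got compound and 50 uM CDCA (final) for 16 h; ATP-based luminescence followed.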

Test [16] deals with Vitamin D3 receptor (Homo sapiens) (UniProt P11473). Description: qHTS assay to identify small molecule agonists of the vitamin D receptor (VDR) signaling pathway (AID 743222; calls by dose curve). The essentials: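 VDR-bla cells were seeded, left 4 h, treated with compounds in DMSO for 16 h, incubated 2 h at RT with B/G FRET substrate, and read for fluorescence.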
The target is the same in test [17]. Description: qHTS assay to identify small molecule antagonists of the vitamin D receptor (VDR) signaling pathway (AID 743223; active means well fitted inhibition curve with a large enough effect in the signal ratio in the repeat runs, not every such curve was filed as active; the % refers to the signal ratio). Summed up: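 Fluorescence from LiveBLAzer B/G FRET substrate, read after 2 h at room temperature, reflects beta-lactamase reporter activity in VDR-bla cells treated 16 h at 37C with compounds and agonist 1alpha,25-dihydroxyvitamin D3 (3 nM final).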

Test [18] is described as follows: qHTS assay to identify small molecule agonists of the vitamin D receptor (VDR) signaling pathway - cell viability counter screen (AID 743224). Further: series mostly up to about 63 µM; nearly all actives have a fitted effect of over 50% in size. Summed up:
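Here cell health was gauged by luminescent ATP detection (CellTiter-Glo, 30 min RT) in VDR-bla cells that had been incubated with test compounds for 16 h at 37C and 5% CO2.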

Test [19] can be described thus: qHTS assay for small molecule activators of the heat shock response signaling pathway (AID 743210; active means well fitted activation curve with a large enough effect in the signal ratio in the repeat runs, with a control signal flat, not every such curve was filed as active; the % refers to the signal ratio;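 further: HeLa cells with beta-lactamase reporter driven by heat shock elements; series mostly up to about 63 µM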). Summed up: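 Quantitative high-throughput format using an engineered HeLa line in which heat shock response elements drive beta-lactamase; after 5 h with compound, cells received a B/G FRET substrate and fluorescence was read.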
The target in test [20] is Peroxisome proliferator-activated receptor delta (Homo sapiens) (UniProt Q03181). The experiment in a line: qHTS assay to identify small molecule antagonists of the peroxisome proliferator-activated receptor delta (PPARd) signaling pathway (AID 743215; active means well fitted inhibition curve with a large enough effect in the signal ratio in the repeat runs, not every such curve was filed as active; the % refers to the signal ratio;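 further: cells stimulated with agonist L165041 at 300 nM final during compound exposure; series mostly up to about 62 µM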). Summed up: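 With L165041 present at 300 nM final, compounds were incubated 17 h at 37 C on PPARd UAS-bla HEK293H cells. A FRET-based beta-lactamase substrate was then applied for 2 h at room temperature and fluorescence intensity recorded.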
Peroxisome proliferator-activated receptor delta (Homo sapiens), sequence (Q03181 whole entry, looked up): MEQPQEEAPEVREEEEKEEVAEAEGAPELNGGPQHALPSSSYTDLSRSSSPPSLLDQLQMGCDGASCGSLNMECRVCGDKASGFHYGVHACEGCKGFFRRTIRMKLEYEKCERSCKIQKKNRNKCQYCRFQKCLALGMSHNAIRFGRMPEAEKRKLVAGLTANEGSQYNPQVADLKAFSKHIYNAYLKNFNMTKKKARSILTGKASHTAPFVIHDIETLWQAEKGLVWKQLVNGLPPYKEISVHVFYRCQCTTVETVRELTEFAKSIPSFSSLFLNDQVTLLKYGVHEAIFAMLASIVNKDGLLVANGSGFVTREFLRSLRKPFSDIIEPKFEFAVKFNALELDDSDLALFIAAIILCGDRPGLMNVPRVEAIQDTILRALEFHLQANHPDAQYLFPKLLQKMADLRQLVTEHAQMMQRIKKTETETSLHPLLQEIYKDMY

Peroxisome proliferator-activated receptor gamma (Homo sapiens), sequence (P37231 whole entry, looked up): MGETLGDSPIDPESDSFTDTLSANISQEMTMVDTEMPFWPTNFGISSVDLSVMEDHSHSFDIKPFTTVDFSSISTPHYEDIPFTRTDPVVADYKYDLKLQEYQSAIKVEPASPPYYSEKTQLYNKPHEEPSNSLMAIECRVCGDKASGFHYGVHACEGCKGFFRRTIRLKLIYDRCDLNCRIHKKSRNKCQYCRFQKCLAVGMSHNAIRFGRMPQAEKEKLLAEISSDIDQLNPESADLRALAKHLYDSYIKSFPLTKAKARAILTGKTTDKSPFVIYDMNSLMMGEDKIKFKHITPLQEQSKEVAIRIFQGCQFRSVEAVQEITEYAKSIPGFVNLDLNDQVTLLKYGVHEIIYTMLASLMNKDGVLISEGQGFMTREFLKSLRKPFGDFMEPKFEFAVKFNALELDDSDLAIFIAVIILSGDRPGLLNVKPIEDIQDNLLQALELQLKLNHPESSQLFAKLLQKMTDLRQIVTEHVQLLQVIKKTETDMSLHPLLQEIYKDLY
Aryl hydrocarbon receptor (Homo sapiens), sequence (P35869 whole entry, looked up): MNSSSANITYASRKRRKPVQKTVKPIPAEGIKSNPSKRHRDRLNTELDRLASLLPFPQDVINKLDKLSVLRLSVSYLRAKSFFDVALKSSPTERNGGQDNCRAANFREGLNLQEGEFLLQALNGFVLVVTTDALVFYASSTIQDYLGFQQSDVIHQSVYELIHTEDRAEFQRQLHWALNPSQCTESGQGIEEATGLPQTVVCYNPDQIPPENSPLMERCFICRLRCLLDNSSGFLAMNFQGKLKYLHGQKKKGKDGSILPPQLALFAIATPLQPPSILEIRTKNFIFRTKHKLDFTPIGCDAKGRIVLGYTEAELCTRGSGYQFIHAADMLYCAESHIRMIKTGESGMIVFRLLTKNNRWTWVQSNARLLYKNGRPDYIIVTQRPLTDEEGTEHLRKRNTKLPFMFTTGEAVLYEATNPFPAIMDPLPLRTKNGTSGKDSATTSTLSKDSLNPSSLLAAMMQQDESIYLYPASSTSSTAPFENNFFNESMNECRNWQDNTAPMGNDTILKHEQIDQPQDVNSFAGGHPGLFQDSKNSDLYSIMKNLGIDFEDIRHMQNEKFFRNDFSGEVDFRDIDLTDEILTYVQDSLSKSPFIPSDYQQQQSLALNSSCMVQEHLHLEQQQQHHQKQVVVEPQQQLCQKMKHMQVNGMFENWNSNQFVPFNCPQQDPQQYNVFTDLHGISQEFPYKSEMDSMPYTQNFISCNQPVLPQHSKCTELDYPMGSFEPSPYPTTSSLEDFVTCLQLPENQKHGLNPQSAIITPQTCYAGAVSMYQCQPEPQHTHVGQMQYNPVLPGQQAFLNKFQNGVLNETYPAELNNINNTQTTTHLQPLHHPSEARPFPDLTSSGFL
Bile acid receptor (Homo sapiens), sequence (Q96RI1 whole entry, looked up): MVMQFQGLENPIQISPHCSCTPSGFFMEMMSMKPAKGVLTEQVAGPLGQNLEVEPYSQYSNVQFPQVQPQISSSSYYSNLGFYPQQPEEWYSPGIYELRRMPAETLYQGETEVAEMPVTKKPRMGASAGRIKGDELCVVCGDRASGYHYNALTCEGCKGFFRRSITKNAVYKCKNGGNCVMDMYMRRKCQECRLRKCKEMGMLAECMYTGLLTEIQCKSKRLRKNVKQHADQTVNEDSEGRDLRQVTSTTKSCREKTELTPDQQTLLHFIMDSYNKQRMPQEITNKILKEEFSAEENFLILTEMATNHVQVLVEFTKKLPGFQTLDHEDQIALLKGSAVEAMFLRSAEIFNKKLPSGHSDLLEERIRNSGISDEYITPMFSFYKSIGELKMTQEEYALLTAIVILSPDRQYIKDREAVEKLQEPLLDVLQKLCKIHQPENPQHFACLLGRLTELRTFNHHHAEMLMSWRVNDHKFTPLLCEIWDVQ
Vitamin D3 receptor (Homo sapiens), sequence (P11473 whole entry, looked up): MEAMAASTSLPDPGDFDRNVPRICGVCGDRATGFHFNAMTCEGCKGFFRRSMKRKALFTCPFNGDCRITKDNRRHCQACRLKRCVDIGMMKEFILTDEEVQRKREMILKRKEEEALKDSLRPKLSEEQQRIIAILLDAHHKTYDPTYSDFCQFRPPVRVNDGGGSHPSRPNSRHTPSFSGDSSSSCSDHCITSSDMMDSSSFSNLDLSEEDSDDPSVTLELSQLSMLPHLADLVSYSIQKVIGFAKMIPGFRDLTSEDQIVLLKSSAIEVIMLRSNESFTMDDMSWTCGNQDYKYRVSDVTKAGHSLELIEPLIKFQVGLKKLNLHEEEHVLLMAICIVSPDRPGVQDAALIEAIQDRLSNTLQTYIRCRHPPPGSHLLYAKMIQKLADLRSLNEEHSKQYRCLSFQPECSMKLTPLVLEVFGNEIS

On to `CNC(=O)Oc1c(C(C)(C)C)cc(C)cc1C(C)(C)C`, for which the Potency result in [1], in test [4], in test [5], in test [6], in [7] and in test [8] was “inactive” throughout. Also, the Potency result in test [9], in [12], in [13] and in test [18] was “inactive” each time. Moreover, the outcome in test [2], in [3], in [10], in test [11], in test [14] and in test [15] was inactive. In addition, the outcome in test [16] and in test [17] was inactive.
Turning to `O=C(CCN1CC1)OCC(CO)(COC(=O)CCN1CC1)COC(=O)CCN1CC1`, the Potency result in test [1], in test [4], in test [5], in [7], in test [8] and in [9] was “inactive” in each case. Besides, the Potency result in test [12], in [13] and in [18] was “inactive” throughout. Moreover, the call in test [2], in test [3], in test [19], in [11], in test [14] and in test [15] was inactive.
In the case of `O=C1CN=C(c2ccccc2)c2cc([N+](=O)[O-])ccc2N1`, the Potency result in test [1], in test [4], in test [5], in [6], in test [7] and in test [8] was “inactive” throughout. Moreover, the Potency entry in test [9], in test [13] and in test [18] was “inactive” each time. For the same molecule, the result in test [2], in test [3], in [19], in test [10], in [11] and in test [20] was inactive. In addition, the result in test [15], in test [16] and in test [17] was inactive.
`OC(Cn1cncn1)(c1ccc(F)cc1)c1ccccc1F` (stereo not given): the Potency result in test [1], in test [4], in test [5], in [6], in test [7] and in [8] was “inactive” throughout. Also, the Potency result in test [9], in test [13] and in test [18] was “inactive” in each case. The result in test [2], in [3], in test [19], in test [10], in [11] and in [20] was inactive. The molecule was classed as inactive in test [15] and in test [17].
On to `CCOP(=S)(OCC)Oc1nc(Cl)n(C(C)C)n1`, for which the Potency in [1] was 10.9 µM (active). Also, the molecule was classed as inactive in [2], in test [3], in test [19], in test [15], in test [16] and in test [17]. Moreover, the Potency entry in test [4], in test [5], in test [6], in [7], in test [8] and in [9] was “inactive” in each case. The Potency entry in [13] and in test [18] was “inactive” each time.
Take `CCOP(=O)(N=C1SCCS1)OCC`: the Potency result in test [1], in test [4], in test [5], in test [6], in test [7] and in test [8] was “inactive” each time. In addition, the Potency entry in test [9], in [13] and in [18] was “inactive” each time. Besides, the result in test [2], in [3], in test [19], in [11] and in [15] was inactive.
As for `COc1ccc(C(=O)N2CCCC2=O)cc1`, the Potency entry in test [1], in [4], in test [5], in test [6], in [7] and in test [8] was “inactive” each time. Besides, the Potency entry in [9], in [13] and in [18] was “inactive” in each case. For the same molecule, the molecule was called inactive in test [2], in [3], in [19], in test [10], in test [11] and in test [20]. In addition, the result in test [15] and in test [17] was inactive.
Turning to `CC(C)(C)C(=O)C(Oc1ccc(Cl)cc1)n1cncn1` (stereo not given), the Potency in [1] was 48.5 µM (active). Further, the molecule was called inactive in test [2], in test [3], in [19], in test [10], in test [20] and in test [15]. The molecule was classed as inactive in test [16]. The Potency result in [4], in test [5], in [6], in test [7], in [8] and in [9] was “inactive” throughout. In addition, the Potency result in test [13] and in [18] was “inactive” each time.
